Source: the supplement of paper PMC6555819

How the values were obtained:
Experiment in all cases: PBM binding z-score (relative to random genomic background probes); higher = stronger binding; sequences stand for … in GC…GCGATTGACAGCGTAGAATGAAGG
[1] = system: FXR:RXRa (NR concentration 270 nM, RXRa partner concentration 90 nM)
Outline: (§1)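 Binding z-scores take random background probes as their reference. They come from custom Agilent 4×180K protein-binding microarrays incubated 1 h with ligand-free nuclear receptor dimers, with antibodies against each partner (one per run) detecting binding. Scanned fluorescence was regression-normalized.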

[2] = system: LXRa:RXRa (NR concentration 270 nM, RXRa partner concentration 90 nM)
Outline: as §1

[3] = system: LXRa homodimer (NR concentration 270 nM)
Outline: as §1

[4] = system: LXRb:RXRa (NR concentration 270 nM, RXRa partner concentration 90 nM)
Outline: as §1

[5] = system: LXRb homodimer (NR concentration 270 nM)
Outline: as §1

[6] = system: PPARa:RXRa (NR concentration 270 nM, RXRa partner concentration 90 nM)
Outline: as §1

[7] = system: PPARg:RXRa (NR concentration 180 nM, RXRa partner concentration 90 nM)
Outline: as §1

[8] = system: PPARg:RXRa 270nM:90nM, anti-RXR (NR concentration 270 nM, RXRa partner concentration 90 nM)
Outline: as §1

[9] = system: PPARg:RXRa 30nM:10nM, anti-RXR (NR concentration 30 nM, RXRa partner concentration 10 nM)
Outline: as §1

[10] = system: PPARg:RXRa 90nM:30nM, anti-RXR (NR concentration 90 nM, RXRa partner concentration 30 nM)
Outline: as §1

[11] = system: PPARg:RXRa DBDmut IVT, anti-RXR (DBD mutation: RXRa K156A/R161A, NR concentration 270 nM, RXRa partner concentration 90 nM)
Outline: as §1

[12] = system: PPARg:RXRa IVT, anti-PPARg (NR concentration 270 nM, RXRa partner concentration 90 nM)
Outline: as §1

[13] = system: PPARg DBDmut:RXRa IVT, anti-PPARg (DBD mutation: PPARg1 K132A/R137A, NR concentration 270 nM, RXRa partner concentration 90 nM)
Outline: as §1

[14] = system: PPARg DBDmut IVT, anti-PPARg (DBD mutation: PPARg1 K132A/R137A, NR concentration 270 nM)
Outline: as §1

[15] = system: PPARg homodimer (NR concentration 180 nM)
Outline: as §1

[16] = system: PXR:RXRa (NR concentration 270 nM, RXRa partner concentration 90 nM)
Outline: as §1

[17] = system: PXR homodimer (NR concentration 270 nM)
Outline: as §1

[18] = system: RARa:RXR (NR concentration 270 nM, RXRa partner concentration 90 nM)
Outline: as §1

[19] = system: RARa homodimer (NR concentration 270 nM)
Outline: as §1

[20] = system: RARb:RXRa (NR concentration 270 nM, RXRa partner concentration 90 nM)
Outline: as §1

Sequence	PBM binding z-score [1]	PBM binding z-score [2]	PBM binding z-score [3]	PBM binding z-score [4]	PBM binding z-score [5]	PBM binding z-score [6]	PBM binding z-score [7]	PBM binding z-score [8]	PBM binding z-score [9]	PBM binding z-score [10]	PBM binding z-score [11]	PBM binding z-score [12]	PBM binding z-score [13]	PBM binding z-score [14]	PBM binding z-score [15]	PBM binding z-score [16]	PBM binding z-score [17]	PBM binding z-score [18]	PBM binding z-score [19]	PBM binding z-score [20]
ATATGTAGTTTAGCTGGGGTCATTCAGACTAGGC	4.14	4.3	2.38	4.58	1.66	4.45	1.66	2.42	0.899	1.87	1.04	1.41	1.71	2.11	1.95	5.98	3.93	5.81	1.36	2.74
CCTGCTAGGTCATGGTCTGCTAATCTACAGTATG	3.19	2.35	0.138	1.97	-0.218	3.4	2.18	3.48	1.08	2.49	4.68	3.6	0.818	-0.517	0.597	1.33	-0.00693	2.22	-0.00634	3.87
CCTACTGGGCCATTCAGAGGTCAGTGATCATATG	0.991	1.94	2.35	1.78	-0.442	2.54	1.47	1.99	0.391	1.29	4.58	3.89	-0.582	-0.353	2.08	2.28	0.543	2.64	0.443	2.77
TCTTGTAGATCAACAGGAGGTGAAGAAAGATCGA	0.155	0.134	-0.343	0.298	-0.585	0.798	-0.0204	1.4	2.7	2.04	1.56	1.14	-0.0745	1.41	-0.39	0.179	-0.438	0.154	-0.0996	0.194
CGTCCAAGGTCATAGGAGGTTAGTGAAGACAGAT	7.23	6.11	2.12	4.77	0.715	5.61	4.92	5	2.04	3.54	2.69	3.67	0.657	-0.0801	3	5.46	2.22	4.61	1.31	5.06
TAGCCTAGGTCAGATCTGGCCAGTATACGCTATA	1.53	1.13	-0.379	0.773	0.0198	1.43	0.793	0.718	-0.145	0.178	0.589	1.44	-0.455	-0.0508	-0.0754	0.447	-1.1	0.766	-1.06	2.98
TTACCAAGGTGAGCTGAGGACGTTGATCCAACTC	1.1	-0.166	-0.767	-0.542	-1.14	0.258	-0.0163	-0.267	-0.263	-0.212	0.681	1.36	-0.327	-0.329	-0.722	2.25	-0.289	1.03	-0.906	1.05
ATCTCTGGGTAACAAGTTCAGTGAAAGAGAGGAC	0.503	0.668	0.353	0.819	0.98	1.7	1.62	1.83	0.953	1.5	2.93	2.94	0.76	0.979	1.27	1.87	1.92	0.922	1.24	1.75
GCTAGTTGGTCAGTAAAAGGTCACCCACCGGTCG	3.38	4.1	4.23	3.6	0.649	4.11	2.48	4.29	2.04	3.67	0.689	2.81	0.204	-0.0831	5.31	4.84	1.27	5.99	3.9	4.28
AGGATGAGGTTATTAAGATCAGGGAATTGCGGTC	2.1	1.84	0.789	1.65	0.764	2.29	1.06	1.24	0.391	0.788	0.511	0.741	0.904	0.665	1.83	1.69	1.82	1.53	0.954	1.72
CCGACTGGGGCAGAAAGTTTACCATACCATCCGG	-0.706	-0.595	-0.267	-0.494	-0.896	-0.213	0.681	0.251	-0.507	-0.116	1.85	0.907	-1.52	-1.73	0.00802	-0.282	0.645	-0.677	-0.166	0.775
CAAACTAGGTCAAAGGTTAAAGTCGAGCCAACCA	7.41	5.99	2.37	5.56	1.22	7.61	13.6	11.3	13	13.7	8.92	9.36	6.93	5.38	5.15	5.99	0.433	8.12	2.07	5.01
CAAACTAGGTCACAAAGGTCAAAGTCCGTGCGTA	7.43	6.7	7.48	6.59	3	6.49	10.3	8.31	7.58	8.55	8.59	8.71	2.54	2.7	7.19	6.69	11.9	7.63	4.27	5.46
TCAGACAGGTAAAGGTAACTCAGGTACGCAGTCG	1.07	3.02	0.16	1.79	0.229	1.48	1.11	2.56	4.03	3.14	2.37	0.745	0.618	0.192	0.82	0.892	0.37	1.35	0.782	0.904
CCTACTGGGCCAAAAAGGTCATTAATGCCGATAA	2.98	3.74	2.97	4.21	0.494	4.39	2.98	3.7	1.44	2.96	3.72	3.94	0.336	0.139	3.45	4.39	3.17	5.01	1.3	3.64
ACTATTAGTTGACTTAGGGCAATCGATACGACGC	0.199	0.203	0.0491	0.176	0.464	-0.0585	0.814	0.195	0.373	0.365	0.335	0.292	1.13	0.914	0.761	0.304	0.241	0.866	0.707	0.668
CCTACTGGGCCACAGGTCATTGATTCCAATGCTC	1.51	1.55	1.48	2.12	0.443	4.11	8.34	7.57	6.11	7.68	4.78	5.99	-0.262	-0.356	1.06	1.75	0.334	2.03	-0.37	2.26
AGAATGAGGTTTAGATCAGGGAAACAGAATACAT	0.0195	-0.0666	-0.0558	-0.395	-0.223	-0.306	0.649	0.00462	0.223	0.354	-0.558	-0.176	0.757	0.896	-0.0172	-0.27	-0.0808	-0.0668	0.721	-0.105
ACTAGCAGGCCAAGGGTAACTCAAGATTAGTCCG	-0.105	0.773	-0.457	-0.0796	-0.553	1.83	3.38	4.86	2.86	4.78	0.865	1.67	-0.794	-0.439	0.663	-0.287	-0.127	0.0162	-0.543	0.971
TAGGCTAGGTCAGATCGGGCCAGTATACGCTATA	1.84	0.947	-0.397	0.688	-0.542	1.42	0.684	0.646	-0.0664	0.434	0.883	1.39	-0.0594	-0.524	0.195	1.54	-0.57	1.55	-0.477	3.3
TGGAGTAGGTTAGTCGGGGCATTCAGCCAACATA	0.43	0.268	0.358	1.05	1.05	1.31	0.778	1.32	0.564	1.22	3.42	3.51	-0.389	-0.234	1.08	0.401	0.996	0.374	0.676	1.03
ACTAGTTGGTCAGCTGAGGTCACTCACAATTCGG	2.19	2.57	1.98	2.87	0.671	3.26	1.04	1.68	0.169	1.19	1.45	2.35	0.323	0.891	1.61	4.97	1.53	3.69	0.562	3.34
TAGCCTAGGTCATTCAGGGGCGAGTATAGAAAGC	5.04	5.21	0.875	3.77	1.13	3.69	2.21	2.4	0.501	1.61	1.58	3.05	0.363	0.38	1.3	4.17	-0.00215	3.55	0.172	3.89
ATCGAAAGGTCGTGAGGTGGGTATACAGAAAGGC	5.14	4.18	0.358	3.28	0.784	4.96	3.35	3.96	1.29	2.77	-0.234	1.94	0.885	1.49	3.69	3.36	0.721	4.17	1.39	4.05
CAAACTAGGTCACCGGACGGTCAAAGTCCGCATG	4.83	4.33	1.97	3.09	0.428	5.37	9.09	7.27	5.34	6.89	8.62	8.82	3.09	1.22	4.69	2.54	0.265	3.73	0.94	4.7
CCTACAGGGCCAAAAAGGTCATTGATGCCGATAA	4.22	4.32	2.83	4.2	0.284	4.61	1.51	2.74	0.52	1.49	-0.0995	0.938	-1.38	-1.06	2.94	5.28	4.66	5.28	1.42	4.26
CCTCGGAGGAAAACAGGAGGTCAGAGCTGCCAGA	0.663	1.69	1.63	1.44	-0.702	2.13	0.128	-0.0182	-0.762	-0.104	-0.518	0.00562	-1.65	-1.51	1.04	1.5	0.172	1.95	0.262	1.53
ACTATTAGTTGACTTAGGGCTACCGATACGACGC	0.0661	-0.121	-0.0225	-0.352	0.601	-0.131	0.862	-0.0974	0.182	-0.112	-0.203	0.114	1.14	0.816	0.416	-0.151	-0.109	0.146	0.74	0.27
